Experimental data as given in the supplement of paper PMC12494721.
Where a name gives a salt, the structure may show the parent alone. Unmarked numbers belong to inactive results.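 The calls were made as follows: for the amine columns active = adjusted P below 0.05 in both replicates with a change the same way and a mean fold change under 0.8 or over 1.25; inactive = the rest.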

test system: Escherichia coli IAI1; test: fold change of Putrescine concentration vs plate DMSO controls (fold change (ratio)); higher = more amine produced, active = hit call of the paper (significant change in both replicates, either direction); details: 20 µM; incubation time: 27 h, anaerobic, 37 °C
How it was run: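 Each value is the fold change relative to DMSO-only wells on the same plate. Four gut bacterial strains were grown anaerobically in mGAM at 37 °C for 27 h in 80 µL wells, starting at OD 0.1 before a 1:1 dilution, with compounds at 20 µM final (sweeteners 50 µM). Whole cultures were extracted with cold acetonitrile/methanol containing 0.1% formic acid, centrifuged, and amines were quantified by LC–triple-quadrupole MS (dynamic MRM) against external calibration curves with within-batch drift correction. Values are means of 2 biological replicates.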

Compound	fold change of Putrescine concentration
C=C[C@H]1CN2CC[C@H]1C[C@H]2[C@H](OC(=O)OCC)c1ccnc2ccc(OC)cc12 [Quinine ethyl carbonate]	1.03
S=C(NC1CCCCC1)N1CCC(c2cnc[nH]2)CC1 [Thioperamide maleate]	0.98
N#Cc1sc2c(=O)c3ccccc3c(=O)c=2sc1C#N	1.02
CC(=O)OC1CN2CCC1CC2 (configuration not stated) [Aceclidine hydrochloride]	1.02
C1=Cc2cccc3cccc1c23 [Acenaphthylene]	1.02
CS(=O)(=O)c1ccc(C(=O)C2C(=O)CCCC2=O)c([N+](=O)[O-])c1	0.929
CCN(CC)CCOC(=O)C(O)(c1ccccc1)c1ccccc1 [Benactyzine hydrochloride]	1.02
c1ccc2c(c1)Nc1ccccc1S2 [Phenothiazine]	0.944
CCC1(C)CC(=O)NC(=O)C1 [Bemegride]	0.985
CNC(=O)/C=C(\C)OP(=O)(OC)OC	0.968
CC[N+]1(C)CCCC(OC(=O)C(O)(c2ccccc2)c2ccccc2)C1 (configuration not stated) [Pipenzolate bromide]	1.06
CC(C)(C)c1ccc(CSc2cnn(C(C)(C)C)c(=O)c2Cl)cc1	0.97
CSc1nc(NC(C)C)nc(NC(C)C)n1	0.946
O=C(Nc1ccc(F)cc1F)c1cccnc1Oc1cccc(C(F)(F)F)c1	1.01
O=C(CCCN1CCC2(CC1)C(=O)NCN2c1ccccc1)c1ccc(F)cc1 [Spiperone]	1.02
CCOCN(C(=O)CCl)c1c(C)cccc1CC	0.901
ClC1C(Cl)C(Cl)C(Cl)C(Cl)C1Cl (configuration not stated)	1
CCSC(C)CC1CC(=O)C(/C(CC)=N/OC/C=C/Cl)=C(O)C1 (mixture of isomers)	1.02
O=P1(N(CCCl)CCCl)NCCCO1 (configuration not stated) [Cyclophosphamide]	1.01

Compound	fold change of Putrescine concentration
CN1[C@@H]2C[C@@H](OC(=O)[C@H](CO)c3ccccc3)C[C@H]1[C@@H]1O[C@@H]12 [Scopolamine hydrochloride]	1.17
COP(=S)(OC)SCN1C(=O)c2ccccc2C1=O	1.01
CC(C)N(C)S(=O)(=O)NC(=O)c1cc(-n2c(=O)cc(C(F)(F)F)n(C)c2=O)c(F)cc1Cl	0.983
CN/C(=N/CC1CCOC1)N[N+](=O)[O-] (configuration not stated)	1.03
CC(=O)O[C@H]1C[C@H](O[C@H]2[C@@H](O)C[C@H](O[C@H]3[C@@H](O)C[C@H](O[C@H]4CC[C@@]5(C)[C@H](CC[C@@H]6[C@@H]5C[C@@H](O)[C@]5(C)[C@@H](C7=CC(=O)OC7)CC[C@]65O)C4)O[C@@H]3C)O[C@@H]2C)O[C@H](C)[C@H]1O[C@@H]1O[C@H](CO)[C@@H](O)[C@H](O)[C@H]1O [Lanatoside C]	1.09
NC(=O)C[S+]([O-])C(c1ccccc1)c1ccccc1 (configuration not stated) [Modafinil]	1.01
CCn1cc(C(=O)O)c(=O)c2cc3c(cc21)OCO3 [Oxolinic acid]	0.59 (active)
c1ccc2c(c1)cc1ccc3cccc4ccc2c1c34 [Benzo[a]pyrene]	0.977
CCNC(=O)NC(=O)/C(C#N)=N/OC	1.05
CNC(=O)Oc1ccc2c(c1)[C@]1(C)CCN(C)[C@@H]1N2C [Eserine hemisulfate salt]	1.06
Oc1ccc2c3c1O[C@H]1[C@@H](O)CC[C@@]4(O)[C@@H](C2)N(CC2CCC2)CC[C@]314 [Nalbuphine hydrochloride]	1.04
CON(C)C(=O)Nc1ccc(Cl)c(Cl)c1	0.982
C=CC(N)=O [Acrylamide]	0.967
Nc1ccncc1 [Dalfampridine]	0.968
CC(=O)O[C@H]1C[C@@H]2CC[C@@H]3[C@H](CC[C@@]4(C)[C@H]3C[C@H]([N+]3(C)CCCCC3)[C@@H]4OC(C)=O)[C@@]2(C)C[C@@H]1[N+]1(C)CCCCC1 [Pancuronium bromide]	1.07
CC(C)(C)C(O)(CCc1ccc(Cl)cc1)Cn1cncn1 (configuration not stated)	0.998
CCNC1(c2cccs2)CCCCC1=O (configuration not stated) [Tiletamine hydrochloride]	0.955
COc1ccc(OC)c(C(O)C(C)N)c1 (configuration not stated) [Methoxamine hydrochloride]	1.05
